Source: ChEMBL document CHEMBL1961873, “Compounds: GSK PKIS; Assays: Nanosyn kinase panel” (2012)

What was measured:
[1] = molecular target: Mast/stem cell growth factor receptor Kit (Homo sapiens) (UniProt P10721); conditions: at 1 µM
[2] = test system: Mast/stem cell growth factor receptor Kit (Homo sapiens), P10721 [D816V]; conditions: at 0.1 µM
[3] = test system: Mast/stem cell growth factor receptor Kit (Homo sapiens), P10721 [D816V]; conditions: at 1 µM
[4] = test system: Mast/stem cell growth factor receptor Kit (Homo sapiens), P10721 [T670I]; conditions: at 0.1 µM
[5] = test system: Mast/stem cell growth factor receptor Kit (Homo sapiens), P10721 [T670I]; conditions: at 1 µM
[6] = test system: Mast/stem cell growth factor receptor Kit (Homo sapiens), P10721 [V560G]; conditions: at 0.1 µM
[7] = test system: Mast/stem cell growth factor receptor Kit (Homo sapiens), P10721 [V560G]; conditions: at 1 µM
[8] = molecular target: Tyrosine-protein kinase Lck (Homo sapiens) (UniProt P06239); conditions: at 0.1 µM
[9] = molecular target: Tyrosine-protein kinase Lck (Homo sapiens) (UniProt P06239); conditions: at 1 µM
[10] = molecular target: Leukocyte tyrosine kinase receptor (Homo sapiens) (UniProt P29376); conditions: at 0.1 µM
[11] = molecular target: Leukocyte tyrosine kinase receptor (Homo sapiens) (UniProt P29376); conditions: at 1 µM
[12] = molecular target: Tyrosine-protein kinase Lyn (Homo sapiens) (UniProt P07948); conditions: at 0.1 µM
[13] = molecular target: Tyrosine-protein kinase Lyn (Homo sapiens) (UniProt P07948); conditions: at 1 µM
[14] = molecular target: Tyrosine-protein kinase Lyn (Homo sapiens) (UniProt P07948); conditions: at 0.1 µM; remark: listed apart in the source
[15] = molecular target: Tyrosine-protein kinase Lyn (Homo sapiens) (UniProt P07948); conditions: at 1 µM; remark: listed apart in the source
[16] = molecular target: T1, Tyrosine-protein kinase Mer (Homo sapiens) (UniProt Q12866); conditions: at 0.1 µM
T1 sequence (whole entry): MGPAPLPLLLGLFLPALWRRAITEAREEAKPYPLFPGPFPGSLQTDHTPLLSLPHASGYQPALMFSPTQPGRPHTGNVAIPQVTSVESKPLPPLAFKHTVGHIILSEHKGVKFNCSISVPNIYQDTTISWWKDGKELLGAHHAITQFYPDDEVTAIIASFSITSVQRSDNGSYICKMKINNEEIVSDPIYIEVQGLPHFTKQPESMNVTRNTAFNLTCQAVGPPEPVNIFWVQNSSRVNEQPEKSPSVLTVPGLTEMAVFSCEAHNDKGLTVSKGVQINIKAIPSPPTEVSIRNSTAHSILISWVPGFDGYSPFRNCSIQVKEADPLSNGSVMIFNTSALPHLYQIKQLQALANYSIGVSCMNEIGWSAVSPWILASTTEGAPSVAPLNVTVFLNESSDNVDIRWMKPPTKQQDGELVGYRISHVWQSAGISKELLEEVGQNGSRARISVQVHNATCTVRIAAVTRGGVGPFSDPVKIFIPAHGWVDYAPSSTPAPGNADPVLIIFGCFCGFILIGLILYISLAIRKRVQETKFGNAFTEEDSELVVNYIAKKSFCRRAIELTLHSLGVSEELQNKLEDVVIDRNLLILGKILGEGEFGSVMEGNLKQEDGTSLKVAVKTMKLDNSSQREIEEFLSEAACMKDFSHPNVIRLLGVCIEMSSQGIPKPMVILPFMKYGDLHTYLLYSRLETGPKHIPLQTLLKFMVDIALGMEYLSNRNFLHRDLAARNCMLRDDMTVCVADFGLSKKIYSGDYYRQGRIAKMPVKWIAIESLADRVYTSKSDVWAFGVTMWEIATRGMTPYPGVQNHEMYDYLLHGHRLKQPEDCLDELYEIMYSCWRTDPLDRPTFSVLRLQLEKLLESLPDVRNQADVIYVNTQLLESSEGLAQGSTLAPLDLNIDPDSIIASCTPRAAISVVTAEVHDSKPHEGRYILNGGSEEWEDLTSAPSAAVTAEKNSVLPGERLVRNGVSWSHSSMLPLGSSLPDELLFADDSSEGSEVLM

[17] = molecular target: T1, Tyrosine-protein kinase Mer (Homo sapiens); conditions: at 1 µM
[18] = molecular target: Hepatocyte growth factor receptor (Homo sapiens) (UniProt P08581); conditions: at 0.1 µM
[19] = molecular target: Hepatocyte growth factor receptor (Homo sapiens) (UniProt P08581); conditions: at 1 µM
[20] = molecular target: T2, Muscle, skeletal receptor tyrosine-protein kinase (Homo sapiens) (UniProt O15146); conditions: at 0.1 µM;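 further: values are mean inhibition of MuSK from the GSK PKIS kinase screening panel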
T2 sequence (whole entry): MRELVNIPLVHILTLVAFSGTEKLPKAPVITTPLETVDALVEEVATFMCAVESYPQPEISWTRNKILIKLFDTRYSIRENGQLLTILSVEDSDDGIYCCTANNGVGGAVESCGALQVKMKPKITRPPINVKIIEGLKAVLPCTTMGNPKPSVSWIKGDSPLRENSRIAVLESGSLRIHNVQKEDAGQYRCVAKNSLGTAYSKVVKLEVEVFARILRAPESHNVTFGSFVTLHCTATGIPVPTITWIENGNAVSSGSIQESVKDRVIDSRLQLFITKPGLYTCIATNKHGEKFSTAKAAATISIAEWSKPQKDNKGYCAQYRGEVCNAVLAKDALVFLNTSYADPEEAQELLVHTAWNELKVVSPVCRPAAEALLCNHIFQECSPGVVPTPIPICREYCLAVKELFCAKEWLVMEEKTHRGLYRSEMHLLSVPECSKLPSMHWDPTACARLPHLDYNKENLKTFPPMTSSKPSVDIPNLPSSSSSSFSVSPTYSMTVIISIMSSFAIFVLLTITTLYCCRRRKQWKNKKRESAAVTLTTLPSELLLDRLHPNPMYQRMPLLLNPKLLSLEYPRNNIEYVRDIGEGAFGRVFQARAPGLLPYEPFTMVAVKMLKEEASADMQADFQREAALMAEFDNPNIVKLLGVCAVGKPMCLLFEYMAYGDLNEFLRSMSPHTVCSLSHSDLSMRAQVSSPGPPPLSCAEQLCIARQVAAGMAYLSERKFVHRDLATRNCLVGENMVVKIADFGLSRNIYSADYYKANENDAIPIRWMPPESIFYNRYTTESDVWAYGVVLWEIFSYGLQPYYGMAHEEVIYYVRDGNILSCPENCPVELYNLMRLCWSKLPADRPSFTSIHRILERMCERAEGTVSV

Sequence of Tyrosine-protein kinase Lyn (Homo sapiens) (P07948 2-512 limits assumed): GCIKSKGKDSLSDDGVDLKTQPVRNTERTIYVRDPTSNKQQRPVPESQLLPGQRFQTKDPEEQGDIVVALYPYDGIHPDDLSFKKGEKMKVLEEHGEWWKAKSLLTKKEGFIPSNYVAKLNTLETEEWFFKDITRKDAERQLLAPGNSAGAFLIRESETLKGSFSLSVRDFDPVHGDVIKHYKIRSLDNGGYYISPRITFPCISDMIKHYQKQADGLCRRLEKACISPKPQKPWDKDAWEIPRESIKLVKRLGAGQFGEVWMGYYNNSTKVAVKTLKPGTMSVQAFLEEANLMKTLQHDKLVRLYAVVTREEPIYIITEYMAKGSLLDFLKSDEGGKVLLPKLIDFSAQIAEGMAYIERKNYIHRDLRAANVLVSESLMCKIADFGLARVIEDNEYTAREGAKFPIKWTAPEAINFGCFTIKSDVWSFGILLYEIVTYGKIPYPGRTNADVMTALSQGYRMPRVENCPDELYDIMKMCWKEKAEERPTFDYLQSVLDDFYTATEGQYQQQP
Sequence of Mast/stem cell growth factor receptor Kit (Homo sapiens), P10721 [D816V] (P10721 whole entry D816V): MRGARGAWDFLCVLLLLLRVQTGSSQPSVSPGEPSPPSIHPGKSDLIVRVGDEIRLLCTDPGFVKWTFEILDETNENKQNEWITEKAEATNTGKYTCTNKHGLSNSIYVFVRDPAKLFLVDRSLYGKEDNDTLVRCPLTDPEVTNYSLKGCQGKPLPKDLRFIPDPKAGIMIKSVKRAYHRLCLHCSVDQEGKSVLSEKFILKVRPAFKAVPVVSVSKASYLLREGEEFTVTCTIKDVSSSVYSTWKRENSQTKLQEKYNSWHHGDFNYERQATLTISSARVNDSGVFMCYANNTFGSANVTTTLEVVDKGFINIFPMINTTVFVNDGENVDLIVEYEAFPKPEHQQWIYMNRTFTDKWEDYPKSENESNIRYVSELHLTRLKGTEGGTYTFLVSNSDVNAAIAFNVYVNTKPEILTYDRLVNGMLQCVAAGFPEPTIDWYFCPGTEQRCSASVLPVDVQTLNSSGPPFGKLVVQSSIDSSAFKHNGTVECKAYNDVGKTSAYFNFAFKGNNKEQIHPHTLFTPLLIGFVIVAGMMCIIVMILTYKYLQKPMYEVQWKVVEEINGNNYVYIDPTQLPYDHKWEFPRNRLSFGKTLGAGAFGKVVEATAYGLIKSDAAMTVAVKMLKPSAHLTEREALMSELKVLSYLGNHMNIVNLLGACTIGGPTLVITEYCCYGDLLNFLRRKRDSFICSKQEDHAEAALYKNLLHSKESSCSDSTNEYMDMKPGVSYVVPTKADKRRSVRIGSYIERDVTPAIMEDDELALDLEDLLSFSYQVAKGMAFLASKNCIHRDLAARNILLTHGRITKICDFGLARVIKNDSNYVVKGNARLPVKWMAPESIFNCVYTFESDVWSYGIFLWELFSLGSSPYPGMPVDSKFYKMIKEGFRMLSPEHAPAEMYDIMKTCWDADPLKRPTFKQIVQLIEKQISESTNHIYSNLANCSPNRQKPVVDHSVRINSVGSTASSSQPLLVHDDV
Sequence of Mast/stem cell growth factor receptor Kit (Homo sapiens) (P10721 whole entry): as the sequence (P10721 whole entry D816V) above, with V816D counted along it
Sequence of Hepatocyte growth factor receptor (Homo sapiens) (P08581 whole entry): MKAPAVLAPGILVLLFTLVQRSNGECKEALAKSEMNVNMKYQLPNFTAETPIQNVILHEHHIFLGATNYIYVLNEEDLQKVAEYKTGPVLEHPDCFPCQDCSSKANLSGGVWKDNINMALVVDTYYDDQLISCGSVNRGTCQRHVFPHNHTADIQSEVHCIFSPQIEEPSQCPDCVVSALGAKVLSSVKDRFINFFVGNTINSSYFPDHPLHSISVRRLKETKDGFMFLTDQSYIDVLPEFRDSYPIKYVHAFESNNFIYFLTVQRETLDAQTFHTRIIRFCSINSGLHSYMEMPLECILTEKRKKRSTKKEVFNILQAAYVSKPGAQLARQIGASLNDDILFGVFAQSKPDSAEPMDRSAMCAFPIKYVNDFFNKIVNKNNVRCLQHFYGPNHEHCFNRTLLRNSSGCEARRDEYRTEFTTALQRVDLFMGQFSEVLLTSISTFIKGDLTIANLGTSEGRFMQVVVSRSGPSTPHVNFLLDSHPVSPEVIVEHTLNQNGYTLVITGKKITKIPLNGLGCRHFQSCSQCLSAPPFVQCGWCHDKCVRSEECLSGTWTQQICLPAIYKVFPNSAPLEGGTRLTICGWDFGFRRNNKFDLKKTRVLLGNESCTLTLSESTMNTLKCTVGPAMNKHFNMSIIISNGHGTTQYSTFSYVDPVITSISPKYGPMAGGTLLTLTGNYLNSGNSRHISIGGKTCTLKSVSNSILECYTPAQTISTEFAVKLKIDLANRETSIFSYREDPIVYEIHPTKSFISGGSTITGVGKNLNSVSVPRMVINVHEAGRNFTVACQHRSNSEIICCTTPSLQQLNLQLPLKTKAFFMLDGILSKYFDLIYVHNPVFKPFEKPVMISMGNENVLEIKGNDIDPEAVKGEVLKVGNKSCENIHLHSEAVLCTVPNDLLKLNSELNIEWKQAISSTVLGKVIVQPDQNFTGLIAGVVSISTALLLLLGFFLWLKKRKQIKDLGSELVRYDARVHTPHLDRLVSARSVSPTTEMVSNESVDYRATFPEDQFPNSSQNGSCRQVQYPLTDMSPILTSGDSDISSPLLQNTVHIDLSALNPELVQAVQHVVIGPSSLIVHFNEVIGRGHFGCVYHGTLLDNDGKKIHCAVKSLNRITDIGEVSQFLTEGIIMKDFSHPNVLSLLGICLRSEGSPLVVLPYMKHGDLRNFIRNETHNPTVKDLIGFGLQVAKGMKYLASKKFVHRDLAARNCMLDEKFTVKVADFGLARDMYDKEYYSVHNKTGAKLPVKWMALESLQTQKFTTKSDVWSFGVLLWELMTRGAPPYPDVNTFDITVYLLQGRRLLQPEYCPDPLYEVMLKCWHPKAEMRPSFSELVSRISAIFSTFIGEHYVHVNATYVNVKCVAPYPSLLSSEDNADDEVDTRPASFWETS
Sequence of Tyrosine-protein kinase Lck (Homo sapiens) (P06239 2-509 limits assumed): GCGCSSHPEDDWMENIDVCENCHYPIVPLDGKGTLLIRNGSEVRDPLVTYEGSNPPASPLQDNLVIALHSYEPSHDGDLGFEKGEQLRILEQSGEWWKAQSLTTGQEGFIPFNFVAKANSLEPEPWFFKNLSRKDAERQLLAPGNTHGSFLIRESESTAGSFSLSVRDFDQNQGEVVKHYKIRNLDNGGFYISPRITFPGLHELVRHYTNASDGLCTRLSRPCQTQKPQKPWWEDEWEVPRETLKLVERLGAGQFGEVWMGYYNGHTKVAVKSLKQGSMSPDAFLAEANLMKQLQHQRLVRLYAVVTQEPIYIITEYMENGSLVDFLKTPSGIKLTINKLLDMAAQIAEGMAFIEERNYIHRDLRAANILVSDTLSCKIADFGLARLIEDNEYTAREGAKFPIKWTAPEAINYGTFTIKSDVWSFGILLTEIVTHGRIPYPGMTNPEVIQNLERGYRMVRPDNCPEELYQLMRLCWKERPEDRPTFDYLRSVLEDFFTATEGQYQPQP
Sequence of Leukocyte tyrosine kinase receptor (Homo sapiens) (P29376 whole entry): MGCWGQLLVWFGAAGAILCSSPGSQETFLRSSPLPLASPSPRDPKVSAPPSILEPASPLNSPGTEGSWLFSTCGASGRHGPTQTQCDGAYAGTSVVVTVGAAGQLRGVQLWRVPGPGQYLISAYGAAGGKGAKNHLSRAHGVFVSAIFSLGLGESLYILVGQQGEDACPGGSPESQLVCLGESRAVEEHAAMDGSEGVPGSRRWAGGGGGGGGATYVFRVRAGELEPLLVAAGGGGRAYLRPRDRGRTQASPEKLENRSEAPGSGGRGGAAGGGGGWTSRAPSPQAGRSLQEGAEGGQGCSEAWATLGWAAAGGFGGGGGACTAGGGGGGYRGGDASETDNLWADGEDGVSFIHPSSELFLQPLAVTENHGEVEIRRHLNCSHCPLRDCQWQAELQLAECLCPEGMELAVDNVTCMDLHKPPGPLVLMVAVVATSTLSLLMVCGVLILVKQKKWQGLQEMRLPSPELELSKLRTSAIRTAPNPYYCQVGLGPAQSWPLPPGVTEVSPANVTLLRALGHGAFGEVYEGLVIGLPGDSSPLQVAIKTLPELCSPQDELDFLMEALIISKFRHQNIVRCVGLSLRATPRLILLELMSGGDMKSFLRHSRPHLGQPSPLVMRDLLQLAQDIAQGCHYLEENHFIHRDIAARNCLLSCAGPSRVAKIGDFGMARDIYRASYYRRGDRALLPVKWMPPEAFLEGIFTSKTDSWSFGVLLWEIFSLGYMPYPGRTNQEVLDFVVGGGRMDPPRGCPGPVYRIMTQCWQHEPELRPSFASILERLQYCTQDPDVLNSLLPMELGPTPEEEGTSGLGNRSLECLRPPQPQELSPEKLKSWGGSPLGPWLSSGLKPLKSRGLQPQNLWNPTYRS
Sequence of Mast/stem cell growth factor receptor Kit (Homo sapiens), P10721 [V560G] (P10721 whole entry V560G): as the sequence (P10721 whole entry D816V) above, with V560G, V816D counted along it
Sequence of Mast/stem cell growth factor receptor Kit (Homo sapiens), P10721 [T670I] (P10721 whole entry T670I): as the sequence (P10721 whole entry D816V) above, with T670I, V816D counted along it

| SMILES | inhibition [1] [%] | inhibition [2] [%] | inhibition [3] [%] | inhibition [4] [%] | inhibition [5] [%] | inhibition [6] [%] | inhibition [7] [%] | inhibition [8] [%] | inhibition [9] [%] | inhibition [10] [%] | inhibition [11] [%] | inhibition [12] [%] | inhibition [13] [%] | inhibition [14] [%] | inhibition [15] [%] | inhibition [16] [%] | inhibition [17] [%] | inhibition [18] [%] | inhibition [19] [%] | inhibition [20] [%] |
| --- | --- | --- | --- | --- | --- | --- | --- | --- | --- | --- | --- | --- | --- | --- | --- | --- | --- | --- | --- | --- |
| NS(=O)(=O)c1ccc(-c2cc3ccncc3cc2OCc2ccccc2)cc1 | 8.06 | 2.17 | 3.92 | 2.02 | 4.23 | 0.41 | 0.33 | 1.15 | 3.87 | 6.08 | 14.8 | 5.43 | 8.06 | 4.33 | 5.23 | 0.4 | 1.77 | 9.74 | 5.85 | 1.45 |
| COc1ccc2ncnc(Nc3ccc(OCc4ccccc4)cc3)c2c1 | 9.52 | 2.81 | 0.98 | 0.74 | 2.49 | -1.68 | 0.69 | 1.39 | 7.05 | 2.27 | -0.07 | 2.3 | 6.36 | 1.2 | 4.75 | 2.16 | 12.9 | -2.88 | 2.39 | 1.31 |
| CN(c1ccc(NC(=O)Nc2ccc(OC(F)(F)F)cc2)cc1)c1ccnc(Nc2cccc(S(N)(=O)=O)c2)n1 | 95.3 | 3.73 | 2.45 | 22.9 | 89.9 | 37.6 | 93.4 | 33.7 | 80.1 | 2.69 | 6.43 | 39.9 | 83.2 | 37.1 | 83.6 | 5.5 | 49.2 | 34.4 | 64.9 | 8.36 |
| O=C1Nc2ccccc2/C1=C/Nc1ccc2[nH]c(=O)[nH]c2c1 | 84.4 | 3.67 | 10.1 | 13.6 | 71.7 | -0.78 | 21.8 | 3.64 | 11.9 | 5.48 | 13.2 | 10.5 | 30.1 | 7.45 | 23.2 | 1.74 | 7.93 | 7.49 | 14.8 | 6.75 |
| O=S(=O)(CCOCc1ccc(-c2ccc3ncnc(Nc4ccc(OCc5cccc(F)c5)c(Cl)c4)c3c2)o1)c1ccccc1 | 0.51 | 0.43 | -1.83 | 5.11 | 0.78 | -1.47 | -2.4 | 1.96 | 3.4 | 2.35 | 3.13 | 1.13 | 2.54 | -1.61 | -0.4 | -1.18 | 6.22 | 0.79 | 8.46 | 4.67 |
| COc1cccc(-n2ncc3c(N/N=C/c4ccc(S(C)(=O)=O)cc4)ncnc32)c1 | 61.6 | 1.61 | 9.23 | 7.49 | 44.8 | 1.83 | 7.89 | 37.7 | 73.9 | 1.43 | 2.05 | 54.1 | 76.5 | 48.1 | 73.3 | 6.96 | 28.3 | 14.5 | 47.6 | 12.1 |
| NS(=O)(=O)c1ccc(NC=C2C(=O)Nc3ccc4ncsc4c32)cc1 | 94.3 | 8.42 | 31 | 19.8 | 67.2 | 1.8 | 32 | 5.47 | 30.9 | 4.74 | 17.3 | 11.5 | 47.1 | 7.96 | 40.9 | 3.9 | 16.3 | 18.8 | 62.2 | 23.7 |
| COc1ccc(-c2nn3ncccc3c2-c2ccnc(Nc3cccc(C(F)(F)F)c3)n2)cc1 | 26.5 | 0.93 | 3.05 | 3.67 | 4.13 | -1.16 | 7.05 | 3.91 | 20.3 | 2.17 | 2.59 | 4.45 | 12.7 | 3.78 | 10.3 | 1.45 | 3.23 | 6.61 | 12.1 | 2.37 |
| CN(C)CCCn1c(-c2nonc2N)nc2cnccc21 | 3.91 | 4.66 |  | 2.49 | 0.58 | -1.36 | -1.19 | 2.27 | 4.6 | 3.86 | 2.08 | 4.87 | 6.51 | 3.03 | 2.22 | 2.17 | 1.41 | 6.53 | 5.18 | -0.43 |
| Cc1ccc(Nc2ccnc(Nc3cccc(C(N)=O)c3)n2)cc1O | 42.7 | 14.9 | 54.3 | 2.19 | 5.43 | 3.09 | 21.1 | 29.2 | 72.2 | 4.36 | 15.9 | 61.2 | 90.5 | 56.5 | 88.8 | 1.3 | 11.7 | 5.11 | 6.87 | 5.89 |
| COc1cccc(-n2nc(C)c3c(N/N=C(\C)c4ccncc4)ncnc32)c1 | 2.68 | -0.3 | -0.84 | -1.32 | 0.13 | 2.07 | 0.19 | 0.65 | 2.98 | 1.52 | 1.76 | 1.67 | 2.24 | 2.02 | 1.38 | 1.59 | -0.09 | -1.53 | -2.4 | 0.43 |
| N#Cc1c(NC(=O)c2ccccc2F)sc2c1CCCC2 | -1.43 | -1.25 | -3.62 | -0.75 | 0.26 | 2.34 | 2.89 | 0.15 | 4.08 | -1.29 | -0.82 | -0.87 | 0.22 | -0.31 | 0.82 | -1.5 | 0.64 | 10.5 | 4.86 | 1.84 |
| NS(=O)(=O)c1ccc(Nc2cc(-c3cccc(O)c3)n[nH]2)cc1 | 83.7 | 3.6 | 4.78 | 4.57 | 4.81 | 4.28 | 25.4 | 1.64 | 4.8 | 2.99 | 3.32 | 6.83 | 8.1 | 3.6 | 3.96 | 0.91 | 6.51 | 5.16 | 2.36 | 4.32 |
| Nc1ccc(C#Cc2cncnc2Nc2ccc(OCc3cccc(F)c3)c(Cl)c2)cc1 | 5.56 | 2.12 | 3.81 | 1.88 | 3.05 | -3.03 | -1.6 | 2.57 | 4.92 | 3.5 | 3.27 | 3.52 | 4.42 | 3.04 | 3.28 | 1.5 | 2.05 | 1.74 | 3.8 | -0.05 |
